Compound activity (PubChem BioAssay)
Compounds with a hit are over-represented: about 2.4% of the library has one in this group of screens.
Pol iota inh: blocks human DNA polymerase iota activity; Q9UNA4; Pol iota fluorescent replication assay, 10 min; Potency, µM (doses to about 115 µM), hits mostly inhibitors; actives 1% (n = 390,000)
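Pol iota at 10 nM preincubated 15 min with compounds at room temperature; reaction started with fluorescent substrate, 50 nM final. Fluorescence read kinetically at 0 and 10 min; buffer-only wells as negative control.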
Pol beta inh: inhibitors of human DNA polymerase beta; Pol beta primer extension/strand displacement, fluorescence kinetic; P06746; Potency, µM (top dose mostly 114 µM), actives largely listed as inhibitors; actives 1.3% (n = 340,000); AID 485314
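Pol beta (10 nM) was preincubated with compound for 15 min at room temperature. The reaction was then started with 50 nM substrate and read immediately and after a further 10 min at room temperature.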
Pol kappa inh: inhibitors of human DNA polymerase kappa | Q9UBT6 | actives 0.53% (n = 400,000) | Potency, µM (titrated, usually from 107 µM), usual class: inhibitors | purified Pol kappa, fluorescent DNA synthesis assay, 10 min
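10 nM Pol kappa was preincubated with compounds for 15 min at room temperature. Reaction started with 50 nM (final) substrate. Fluorescence read kinetically at 0 and 10 min.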
POLH inh: blocks human DNA polymerase eta activity; Q9Y253; recombinant Pol eta, fluorescent DNA replication assay; Potency, µM (doses to about 114 µM), most hits filed as inhibitors; actives 1.2% (n = 390,000); AID 588591
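Fluorescent replication assay: 50 nM final substrate added after a 15 min room-temperature compound preincubation with 10 nM enzyme. Signal taken at 0 min and again at 10 min.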
WRN inhibitor: blocks human WRN helicase; Q14191; WRN helicase unwinding, fluorescent forked duplex, kinetic; Potency, µM (series often up to 114 µM), most hits filed as inhibitors; actives 0.46% (n = 360,000); AID 651768; also: nearly all actives have a fitted effect of over 55% in size
Target sequence (Q14191 whole entry, looked up): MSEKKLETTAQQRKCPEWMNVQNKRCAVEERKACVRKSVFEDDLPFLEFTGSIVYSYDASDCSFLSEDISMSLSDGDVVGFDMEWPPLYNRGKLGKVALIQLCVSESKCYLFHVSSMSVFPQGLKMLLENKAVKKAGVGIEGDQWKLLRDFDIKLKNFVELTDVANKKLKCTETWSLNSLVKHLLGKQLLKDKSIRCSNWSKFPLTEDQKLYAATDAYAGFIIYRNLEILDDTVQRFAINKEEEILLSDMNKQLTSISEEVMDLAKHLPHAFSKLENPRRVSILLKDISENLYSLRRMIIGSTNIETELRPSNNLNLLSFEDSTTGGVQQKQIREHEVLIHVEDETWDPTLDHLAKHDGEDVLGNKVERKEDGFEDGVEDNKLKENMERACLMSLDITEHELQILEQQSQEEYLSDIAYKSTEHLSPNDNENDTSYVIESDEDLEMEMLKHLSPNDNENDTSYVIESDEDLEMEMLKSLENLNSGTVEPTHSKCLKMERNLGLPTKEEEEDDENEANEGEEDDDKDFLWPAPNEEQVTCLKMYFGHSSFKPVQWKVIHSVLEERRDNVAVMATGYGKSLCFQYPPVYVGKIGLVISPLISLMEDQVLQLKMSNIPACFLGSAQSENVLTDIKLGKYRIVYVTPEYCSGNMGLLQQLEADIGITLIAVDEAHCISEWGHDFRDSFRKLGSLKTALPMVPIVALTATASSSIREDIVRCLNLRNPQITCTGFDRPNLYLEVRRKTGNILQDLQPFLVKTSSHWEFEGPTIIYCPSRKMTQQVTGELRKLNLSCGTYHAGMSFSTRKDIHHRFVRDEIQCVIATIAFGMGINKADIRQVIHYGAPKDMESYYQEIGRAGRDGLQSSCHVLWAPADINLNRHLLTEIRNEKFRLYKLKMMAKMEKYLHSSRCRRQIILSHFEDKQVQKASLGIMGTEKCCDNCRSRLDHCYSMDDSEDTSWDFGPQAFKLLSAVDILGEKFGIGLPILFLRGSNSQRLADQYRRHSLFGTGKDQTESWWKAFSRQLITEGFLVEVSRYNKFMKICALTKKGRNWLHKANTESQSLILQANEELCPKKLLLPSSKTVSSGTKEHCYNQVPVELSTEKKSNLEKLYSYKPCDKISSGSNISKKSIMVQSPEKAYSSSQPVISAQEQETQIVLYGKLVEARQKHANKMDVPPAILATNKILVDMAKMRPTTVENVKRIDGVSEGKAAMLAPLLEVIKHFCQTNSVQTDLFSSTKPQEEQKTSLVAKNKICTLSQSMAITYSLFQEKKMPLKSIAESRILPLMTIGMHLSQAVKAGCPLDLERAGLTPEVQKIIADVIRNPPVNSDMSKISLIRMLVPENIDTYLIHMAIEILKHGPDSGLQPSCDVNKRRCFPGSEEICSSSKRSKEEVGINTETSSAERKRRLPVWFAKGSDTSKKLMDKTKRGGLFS
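Enzyme (20 nM final) and test compound sit together 15 min at room temperature before substrate addition. Substrate is a single-forked duplex oligonucleotide (100 nM) labelled with fluorophore and quencher, with 2 mM ATP; helicase unwinding raises red fluorescence, read kinetically.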
FEN1 inhibitor: blocks human flap endonuclease 1 | P39748 | Recombinant FEN1 flap cleavage, fluorescence, 15 min | Potency, µM (doses to about 114 µM), usual class: inhibitors | actives 0.35% (n = 390,000) | AID 588795; also: nearly all actives have a fitted effect of over 65% in size
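Potency values derive from four-parameter Hill fits of normalized qHTS data. The reaction used 10 nM FEN1 preincubated 15 min at room temperature with compound, then 50 nM DNA substrate, read at 0 and 15 min.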
PGK validate: blocks T. brucei phosphoglycerate kinase | shares compounds with Pol kappa inh | TbPGK coupled GAPDH assay, Kinase-Glo luminescence | Potency, µM (doses to about 57.5 µM), hits mostly inhibitors | actives 79% (n = 500) | AID 686980; also: nearly all actives have a fitted effect of over 65% in size
Pol iota confirm: Inhibitors of human DNA polymerase iota, confirmation; shares compounds with Pol kappa inh; Potency, µM, actives largely listed as inhibitors; AID 720496; actives 77% (n = 1,500); Pol iota primer extension, TAMRA/BHQ fluorescence
Large screens that a line does not name were inactive (follow-up assays come after a bar, where shown). Calls follow the shape of the dose curve; as a rule, active = well fitted curve in the direction sought with a large enough effect; inconclusive = small, poorly fitted or top-dose-only effect, or another doubt; inactive = no such curve, though single readings can be large; an effect the other way counts as inactive or inconclusive.

O=C(COC(=O)/C=C/c1ccco1)Nc1cc(S(=O)(=O)N2CCOCC2)ccc1Cl	Pol iota inh 50.1µM, Pol kappa inh inconclusive, POLH inh inconclusive (no result: Pol beta inh) | PGK validate inconclusive
Cc1nc2sc(-c3ccccc3)cc2c(=O)n1N	none | PGK validate 16.3µM
CCOc1ccc(NS(=O)(=O)c2ccc3[nH]cc(C(=O)NC4CCCC4)c(=O)c3c2)cc1	Pol iota inh inconclusive, Pol beta inh inconclusive (no result: WRN inhibitor)
O=C(Nc1cccc(-c2nc3ccccc3s2)c1)c1cc(=O)c2ccccc2o1	Pol beta inh inconclusive, POLH inh inconclusive | Pol iota confirm inconclusive
Cc1ccc(C)c(-c2nc(Cn3c(=O)cc(-c4ccccc4)c4c(C)nn(C)c43)c(C)o2)c1	none (no result: WRN inhibitor)
O=C(O)c1ccc(N/N=C/c2ccc3c(c2)OCO3)cc1	none | PGK validate 10.3µM
Cc1ccsc1C(=O)N/N=C/c1ccc2c(c1)OCO2	none | PGK validate 18.3µM
Cc1cc(C)c2c(n1)sc1c(O)cc(=O)[nH]c12	Pol iota inh inconclusive, Pol beta inh inconclusive, Pol kappa inh 79.4µM, POLH inh 79.4µM, WRN inhibitor inconclusive, FEN1 inhibitor inconclusive | Pol iota confirm 47.4
O=C(C[n+]1ccccc1)c1ccc(O)c(O)c1	Pol iota inh inconclusive, Pol kappa inh inconclusive (no result: Pol beta inh, POLH inh, WRN inhibitor)
O=c1cc(-c2ccc(Cl)c(Cl)c2)[nH][nH]1	none
CSc1ncnc2c1ncn2CCCNCc1cccc2ccccc12	none (no result: Pol iota inh, Pol beta inh, Pol kappa inh, FEN1 inhibitor)
O=C(CSc1ncnc2c1oc1ccccc12)Nc1nccs1	none
O=C1CC(c2ccccc2)=NN1c1ccccc1	none (no result: Pol beta inh)
CCS(=O)(=O)c1nc(S(=O)(=O)c2ccc(Cl)cc2)c(NCc2ccc(Cl)cc2)s1	none (no result: WRN inhibitor)
Cc1cc2oc(C(=O)NCCc3ccc(S(N)(=O)=O)cc3)cc(=O)c2cc1C	none
Cc1nc2sc(-c3ccccc3)cc2c(=O)n1-n1cccc1	none
Cc1cc(Nc2ccccc2Cl)n2nc(-c3ccco3)nc2n1	none (no result: WRN inhibitor)
Cc1ccc(N2CC(C(=O)Nc3nnc(SCc4ccccn4)s3)CC2=O)cc1 (configuration not stated)	none
Cc1ccc(CNC(=O)c2nnn(CC(=O)Nc3cccc(C)c3C)c2N)cc1	Pol beta inh inconclusive, POLH inh inconclusive | Pol iota confirm 26.7
CCN1/C(=C/C(C)=C/c2sc3ccccc3[n+]2CC)Sc2ccccc21	Pol iota inh 31.6µM, Pol beta inh 35.5µM, Pol kappa inh inconclusive, POLH inh 39.8µM, WRN inhibitor 17.8µM, FEN1 inhibitor 7.08µM | PGK validate inconclusive
COc1cccc(CNCCSc2nnnn2C)c1OCc1ccc(Cl)cc1Cl	none (no result: WRN inhibitor) | PGK validate inactive
C=C(C)C(=O)Nc1ccc(OC(F)(F)C(F)F)c(NC(=O)C(=C)C)c1	Pol beta inh 31.6µM, Pol kappa inh inconclusive, POLH inh 17.8µM, WRN inhibitor inconclusive | PGK validate 6.51µM
Cc1c(C2=CCN(S(=O)(=O)c3ccc(CC(C)C)cc3)CC2)c2ccccc2n1CC(=O)N1CCCC1	Pol iota inh inconclusive (no result: WRN inhibitor)
CC(NC(=O)c1ccc2c(c1)CCN2S(=O)(=O)c1ccc(Cl)cc1)c1ccccc1 (configuration not stated)	none (no result: WRN inhibitor)
COc1cc(C(=O)N/N=C/c2cc([N+](=O)[O-])cs2)cc(OC)c1OC	none
CCOc1ccc(OCC(=O)Nc2nccs2)cc1	none | PGK validate 13µM
CN(C)c1ccc(C(=O)Nc2sc(Nc3ccccc3)nc2C(N)=O)cc1	Pol iota inh 79.4µM, Pol beta inh inconclusive, POLH inh inconclusive (no result: WRN inhibitor) | Pol iota confirm inconclusive
CC(=O)c1sc2nc(C)cc(C)c2c1N	none
CSc1nc(C)c2c(n1)N(c1ccc(F)cc1)CC2	none
COc1ccc(NC(=O)Cc2cccs2)cc1S(=O)(=O)N1CCCCC1	none (no result: Pol beta inh)
